Source: PubChem BioAssay AID1159580 (chemical genetic matrix, 2015)
Hit rate of the full screen: of about 5,500 compounds, about 2,000 (36%) were called active. Not shown: some 18% with an inconclusive outcome. Rule as the data show it: active = normalized growth mostly below about 0.91 (no sharp cut-off); inconclusive = no clear call, values can overlap the other calls; inactive = mostly above about 0.92. The list shows a part of the results.

Experiment: chemical genetic growth profiling, strain panel (AID 1159580);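 also: tested at 20 µM; growth read once vehicle control cultures reached saturation at 30 °C; 1 = growth at the plate median or of vehicle wells; lower values mean less growth of the strain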
Conditions: growth OD
[1] = S. cerevisiae deletion strains, locus YDL101C, strain DUN1, active compounds read low
[2] = S. cerevisiae deletion strains, locus YHR030C, strain SLT2, active compounds read low
[3] = S. cerevisiae deletion strains, locus YAR019C, strain CDC15, active compounds read low
[4] = S. cerevisiae deletion strains, locus YBL105C, strain PKC1, active compounds read low
[5] = S. cerevisiae deletion strains, locus YBR135W, strain CKS1, active compounds read low
[6] = S. cerevisiae deletion strains, locus YBR136W, strain MEC1, active compounds read low
[7] = S. cerevisiae deletion strains, locus YBR160W, strain CDC28, active compounds read low
[8] = S. cerevisiae deletion strains, locus YDL017W, strain CDC7, active compounds read low
[9] = S. cerevisiae deletion strains, locus YDL108W, strain KIN28, active compounds read low
[10] = S. cerevisiae deletion strains, locus YDL132W, strain cdc53, active compounds read low
[11] = S. cerevisiae deletion strains, locus YDL214C, strain PRR2, active compounds read low
[12] = S. cerevisiae deletion strains, locus YDR052C, strain DBF4, active compounds read low
[13] = S. cerevisiae deletion strains, locus YDR226W, strain ADK1, active compounds read low
[14] = S. cerevisiae deletion strains, locus YDR477W, strain SNF1, active compounds read low
[15] = S. cerevisiae deletion strains, locus YER123W, strain YCK3, active compounds read low
[16] = S. cerevisiae deletion strains, locus YER133W, strain GLC7, active compounds read low
[17] = S. cerevisiae deletion strains, locus YFL009W, strain cdc4, active compounds read low
[18] = S. cerevisiae deletion strains, locus YFL029C, strain CAK1, active compounds read low
[19] = S. cerevisiae deletion strains, locus YFR003C, strain YPI1, active compounds read low
[20] = S. cerevisiae deletion strains, locus YFR019W, strain FAB1, active compounds read low
[21] = S. cerevisiae deletion strains, locus YFR028C, strain CDC14, active compounds read low
[22] = S. cerevisiae deletion strains, locus YGR040W, strain KSS1, active compounds read low
[23] = S. cerevisiae deletion strains, locus YGR052W, strain FMP48, active compounds read low
[24] = S. cerevisiae deletion strains, locus YGR092W, strain DBF2, active compounds read low
[25] = S. cerevisiae deletion strains, locus YHR079C, strain IRE1, active compounds read low
[26] = S. cerevisiae deletion strains, locus YHR082C, strain KSP1, active compounds read low
[27] = S. cerevisiae deletion strains, locus YHR205W, strain SCH9, active compounds read low
[28] = S. cerevisiae deletion strains, locus YJL095W, strain BCK1, active compounds read low
[29] = S. cerevisiae deletion strains, locus YJL128C, strain PBS2, active compounds read low
[30] = S. cerevisiae deletion strains, locus YJL157C, strain FAR1, active compounds read low
[31] = S. cerevisiae deletion strains, locus YJR016C, strain ILV3, active compounds read low
[32] = S. cerevisiae deletion strains, locus YJR066W, strain TOR1 (second series), active compounds read low
[33] = S. cerevisiae deletion strains, locus YJR066W, strain TOR1, active compounds read low
[34] = S. cerevisiae deletion strains, locus YKL048C, strain ELM1, active compounds read low
[35] = S. cerevisiae deletion strains, locus YKL067W, strain YNK1, active compounds read low
[36] = S. cerevisiae deletion strains, locus YKL101W, strain HSL1, active compounds read low
[37] = S. cerevisiae deletion strains, locus YKL193C, strain SDS22, active compounds read low
[38] = S. cerevisiae deletion strains, locus YKL203C, strain TOR2, active compounds read low
[39] = S. cerevisiae deletion strains, locus YLR113W, strain HOG1, active compounds read low
[40] = S. cerevisiae deletion strains, locus YLR133W, strain CKI1, active compounds read low
[41] = S. cerevisiae deletion strains, locus YLR403W, strain SFP1, active compounds read low
[42] = S. cerevisiae deletion strains, locus YML070W, strain DAK1, active compounds read low
[43] = S. cerevisiae deletion strains, locus YMR205C, strain PFK2 (second series), active compounds read low
[44] = S. cerevisiae deletion strains, locus YNL006W, strain LST8, active compounds read low
[45] = S. cerevisiae deletion strains, locus YNL020C, strain ARK1, active compounds read low
[46] = S. cerevisiae deletion strains, locus YNL161W, strain CBK1, active compounds read low
[47] = S. cerevisiae deletion strains, locus YNL183C, strain NPR1, active compounds read low
[48] = S. cerevisiae deletion strains, locus YNL207W, strain RIO2, active compounds read low
[49] = S. cerevisiae deletion strains, locus YNL222W, strain SSU72, active compounds read low
[50] = S. cerevisiae deletion strains, locus YNL307C, strain MCK1 (second series), active compounds read low
[51] = S. cerevisiae deletion strains, locus YOL136C, strain PFK27, active compounds read low
[52] = S. cerevisiae deletion strains, locus YOR061W, strain CKA2, active compounds read low
[53] = S. cerevisiae deletion strains, locus YOR119C, strain RIO1, active compounds read low
[54] = S. cerevisiae deletion strains, locus YOR231W, strain MKK1, active compounds read low
[55] = S. cerevisiae deletion strains, locus YOR329C, strain SCD5, active compounds read low
[56] = S. cerevisiae deletion strains, locus YPL031C, strain PHO85, active compounds read low
[57] = S. cerevisiae deletion strains, locus YPL153C, strain RAD53, active compounds read low
[58] = S. cerevisiae deletion strains, locus YPL204W, strain HRR25, active compounds read low
[59] = S. cerevisiae deletion strains, locus YPL209C, strain IPL1, active compounds read low
[60] = S. cerevisiae deletion strains, locus YPL256C, strain CLN2, active compounds read low
[61] = S. cerevisiae deletion strains, locus YPR025C, strain CCL1, active compounds read low
[62] = S. cerevisiae deletion strains, locus YPR106W, strain ISR1, active compounds read low
[63] = S. cerevisiae deletion strains, locus YPR111W, strain DBF20, active compounds read low
[64] = S. cerevisiae deletion strains, strain NNK1, active compounds read low
[65] = S. cerevisiae deletion strains, strain TSCII, active compounds read low

Measured: normalized growth

CC(C)(C)S(=O)(=O)/C(C#N)=C/N1CCCCC1
inactive: S. cerevisiae deletion strains, locus YBR229C, strain ROT2, active compounds read low 1.02 | [1] 0.989 | S. cerevisiae deletion strains, locus YDR150W, strain NUM1, active compounds read low 0.995 | S. cerevisiae deletion strains, locus YEL061C, strain CIN8, active compounds read low 1.05 | S. cerevisiae deletion strains, locus YGR078C, strain PAC10, active compounds read low 0.993 | [2] 1.02 | S. cerevisiae deletion strains, locus YHR087W, strain rtc3, active compounds read low 0.992 | S. cerevisiae deletion strains, locus YJL187C, strain SWE1, active compounds read low 0.986 | S. cerevisiae deletion strains, locus YJR043C, strain POL32, active compounds read low 0.983 | S. cerevisiae deletion strains, locus YJR075W, strain HOC1, active compounds read low 1.02 | S. cerevisiae deletion strains, locus YLR039C, strain RIC1, active compounds read low 1.02 | S. cerevisiae deletion strains, locus YLR058C, strain SHM2 (second series), active compounds read low 1.01 | S. cerevisiae deletion strains, locus YLR085C, strain ARP6, active compounds read low 1.04 | S. cerevisiae deletion strains, locus YLR262C, strain YPT6, active compounds read low 1.03 | S. cerevisiae deletion strains, locus YML094W, strain GIM5, active compounds read low 1.02 | S. cerevisiae deletion strains, locus YMR219W, strain ESC1, active compounds read low 1.02 | S. cerevisiae deletion strains, locus YMR263W, strain SAP30, active compounds read low 1 | S. cerevisiae deletion strains, locus YNL128W, strain TEP1, active compounds read low 1 | S. cerevisiae deletion strains, locus YNL153C, strain GIM3, active compounds read low 1 | S. cerevisiae deletion strains, locus YNL298W, strain CLA4 (second series), active compounds read low 1.02 | S. cerevisiae deletion strains, locus YNL322C, strain KRE1, active compounds read low 1.02 | S. cerevisiae deletion strains, locus YNR030W, strain Alg12, active compounds read low 1.02 | S. cerevisiae deletion strains, locus YPL055C, strain LGE1, active compounds read low 0.963 | S. cerevisiae deletion strains, locus YPL241C, strain CIN2, active compounds read low 1.02 | S. cerevisiae deletion strains, locus YPR135W, strain CTF4, active compounds read low 0.988 | S. cerevisiae strains, strain wild type, active compounds read low 1.01

FC(F)(F)c1cccc(-n2c(CSCc3cccc4ccccc34)n[nH]c2=S)c1
inactive: [3] 0.986 | [4] 1 | [5] 0.996 | [6] 1 | [7] 0.986 | [8] 0.993 | S. cerevisiae deletion strains, locus YDL028C, strain MPS1, active compounds read low 0.985 | [1] 0.989 | [9] 0.998 | [10] 0.988 | [11] 0.993 | [12] 1 | S. cerevisiae deletion strains, locus YDR054C, strain cdc34, active compounds read low 0.992 | [13] 0.986 | [14] 0.976 | [15] 0.958 | [16] 0.969 | [17] 0.978 | [18] 0.993 | [19] 1 | [20] 1.01 | [21] 0.994 | [22] 0.991 | [23] 1.08 | [24] 0.952 | [2] 1.12 | [25] 1.1 | [26] 1.09 | [27] 1.01 | S. cerevisiae deletion strains, locus YIL147C, strain SLN1, active compounds read low 0.999 | [28] 1.06 | [29] 0.979 | [30] 0.966 | [31] 0.993 | [32] 0.936 | [33] 1.09 | [34] 1 | [35] 0.989 | [36] 0.986 | [37] 0.99 | [38] 1.06 | [39] 1.07 | [40] 1 | [41] 0.973 | [42] 0.993 | S. cerevisiae deletion strains, locus YMR001C, strain CDC5, active compounds read low 0.992 | [43] 1 | S. cerevisiae deletion strains, locus YMR277W, strain FCP1, active compounds read low 0.976 | [44] 0.984 | [45] 1 | [46] 0.998 | [47] 1.13 | [48] 0.989 | [49] 0.997 | [50] 1 | S. cerevisiae deletion strains, locus YOL078W, strain AVO1, active compounds read low 0.99 | [51] 0.991 | [52] 0.977 | [53] 1.02 | [54] 1.09 | [55] 0.993 | [56] 0.977 | [57] 0.962 | [58] 0.967 | [59] 0.99 | [60] 1.1 | [61] 0.992 | [62] 0.981 | [63] 0.993 | [64] 1.01 | [65] 0.995

O=c1c2ccccc2[nH]c(=S)n1-c1cccc(C(F)(F)F)c1
active: [4] 0.811 | [5] 0.792 | [6] 0.774 | [8] 0.846 | [9] 0.565 | [12] 0.885 | [14] 0.427 | [16] 0.343 | [18] 0.633 | [22] 0.513 | [2] 0.334 | [28] 0.182 | [31] 0.717 | [38] 0.352 | [41] 0.459 | [53] 0.347 | [56] 0.589 | [57] 0.646 | [60] 0.824
inactive: [3] 0.927 | [7] 0.923 | [1] 0.954 | [10] 0.944 | [11] 0.908 | [13] 0.956 | [15] 0.899 | [17] 0.95 | [19] 0.917 | [20] 0.97 | [21] 0.949 | [23] 0.914 | [24] 0.874 | [25] 0.837 | [26] 0.832 | [27] 0.748 | [29] 0.957 | [30] 0.925 | [32] 0.892 | [33] 0.799 | [34] 0.862 | [35] 0.927 | [36] 0.865 | [37] 0.917 | [39] 0.912 | [40] 0.895 | [42] 0.926 | [43] 0.894 | [44] 0.965 | [45] 0.886 | [46] 0.929 | [47] 0.852 | [48] 0.943 | [49] 0.944 | [50] 0.884 | [51] 0.93 | [52] 0.833 | [54] 0.872 | [55] 0.948 | [58] 0.719 | [59] 0.95 | [61] 0.946 | [62] 0.948 | [63] 0.962 | [64] 0.961 | [65] 0.889
